# Experimental data reported in the supplement of paper PMC10981050.
# Where “and” joins values, the source holds several entries; their conditions need not be identical. Identical values can stand only once.
# Columns and labels:
# Experiment in all cases: cell viability relative to vehicle control; higher = less cytotoxic
# Details in all cases: 10 µM
# K562 = system: K562
# Procedure, shortened: (§1)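 Screening covered the Selleck bioactive, kinase and epigenetic probe libraries, less identity-inconsistent compounds, on CRISPR-edited mutant clones and isogenic wild-type clones of four leukaemia lines. Cells, at 2000 per well in 50 µL medium, received a single 10 µM acoustically dispensed dose. After 48 h the supernatant was removed and CellTiter-Glo luminescence was read. Viability was analysed in Genedata Screener as percent of the on-plate vehicle control.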
# MARIMO = system: MARIMO
# Procedure, shortened: as §1
# MOLM14 = system: MOLM14
# Procedure, shortened: as §1
# OCI-AML2 = system: OCI-AML2
# Procedure, shortened: as §1
Structure (SMILES),cell viability (K562; SRSF2 genotype: SRSF2 P95H/wt),cell viability (K562; SRSF2 genotype: SRSF2 wt/wt) [%],cell viability (MARIMO; SRSF2 genotype: SRSF2 P95H/wt) [%],cell viability (MARIMO; SRSF2 genotype: SRSF2 wt/wt) [%],cell viability (MOLM14; SRSF2 genotype: SRSF2 P95H/wt) [%],cell viability (MOLM14; SRSF2 genotype: SRSF2 wt/wt) [%],cell viability (OCI-AML2; SRSF2 genotype: P95H/wt) [%],cell viability (OCI-AML2; SRSF2 genotype: wt/wt) [%]
Cc1cc(NC(=O)c2cccc(NC(=O)/C=C/CN(C)C)c2)ccc1Nc1nccc(-c2cccnc2)n1,59.8% and 60.8%,65.5,53.1,50.7,6.36,6.17,17.2,26.6
Cc1nc(C)c(C)nc1C [Tetramethylpyrazine],111% and 112%,118,107,111,108,107,112,116
C[C@H]1[C@H](C)CC[C@]2(C(=O)O)CC[C@]3(C)C(=CC[C@@H]4[C@@]5(C)C[C@@H](O)[C@H](O)C(C)(C)[C@@H]5CC[C@]43C)[C@H]12 [Corosolic acid],94.6% and 95.3%,93.5,94.7,107,97.3,96.1,103,99.7
O=C(Cc1ccc(-c2ccc(OCCN3CCOCC3)cc2)cn1)NCc1ccccc1,10.7% and 34.3%,33,6.74,9.4,1.55,2.72,4.61,8.35
Cc1cc(C)nc(NS(=O)(=O)c2ccc(N)cc2)n1 [Sulfamethazine],108% and 111%,108,105,109,110,110,119,96.2
Nc1nc(CC(=O)Nc2ccc(CCNC[C@H](O)c3ccccc3)cc2)cs1 [Mirabegron (YM178)],102% and 111%,107,103,114,101,103,110,93.1
OC(c1ccccc1)(c1ccccc1)C12CC[N+](CCOCc3ccccc3)(CC1)CC2 [Umeclidinium bromide],81.8% and 94.9%,89.5,76.2,90.9,86.5,81.6,75.6,85.1
C[C@@H]1O[C@@H](O[C@H]2[C@H](O[C@H]3CC[C@@]4(C)[C@@H](CC[C@]5(C)[C@@H]4CC=C4[C@@H]6CC(C)(C)CC[C@]6(C(=O)O)CC[C@]45C)[C@]3(C)CO)OC[C@H](O[C@@H]3O[C@H](CO)[C@@H](O)[C@H](O)[C@H]3O)[C@@H]2O)[C@H](O)[C@H](O)[C@H]1O [Pulsatilla saponin D],0.56% and 0.59%,0.55,0.46,0.67,0.5,0.59,0.5,0.54
CN(C)c1ccc(-c2nc3ncc(Cl)c(N4CCN(CC(=O)Nc5nccs5)CC4)c3[nH]2)cc1,95.8% and 101%,95.2,96.9,109,78.9,87.5,92.4,95.1
COc1cc2c(cc1O)CC[C@@H]1[C@@H]2CC[C@]2(C)[C@@H](O)CC[C@@H]12 [2-Methoxyestradiol],14% and 27.1%,29.9,10.4,10.9,7.93,2.27,6.68,13.6
